Results filed as inconclusive are left out. Calls of active or inactive are those of the source. Unless noted, calls follow the shape of the full dose curve.

The nature of assay [1]: Nuclear factor erythroid 2-related factor 2/antioxidant responsive element (Nrf2/ARE) small molecule agonists: luciferase reporter gene qHTS assay in human keratinocytes (AID 1919969). Also: nearly all actives have a fitted effect of over 35% in size. Also: potency is read from the fitted curve at half-maximal effect. The note with it: KeratinoSens HaCaT ARE-luciferase, luminescence, 24 h; series mostly up to 92.4 µM. Background: Reporter assays use an easily measured gene product as a stand-in for the process of interest.

Assay [2] has as its target Gonadotropin-releasing hormone receptor (Homo sapiens) (UniProt P30968). Description: Human gonadotropin-releasing hormone receptor (GnRHR) small molecule agonists, calcium flux assay in GnRHR-HEK293 cells (AID 1920063). Also: nearly all actives have a fitted effect of over 35% in size. Also: potency is read from the fitted curve at half-maximal effect. The note with it: calcium flux fluorescence, agonist mode; series mostly up to 57.6 µM. An outline of the steps: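 Calcium-dye fluorescence, Ex/Em=480/540, recorded every 1 sec over 3 min after compound addition to GnRHR-HEK293 cells. Cells had been seeded 18 hours earlier and dye-loaded for 1 hour at 37 C. Fifteen concentrations, triplicates.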
For orientation: Calcium assays in cells follow changes in intracellular calcium, usually with a dye or a luminescent sensor.

Assay [3] concerns the target KiSS-1 receptor (Homo sapiens) (UniProt Q969F8). As to the kind of experiment: Human kisspeptin (KISS1R) small molecule agonists, calcium flux assay in KISS1R-HEK293 cells (AID 1920064; active = well fitted activation curve with a large enough effect in the repeat runs). The following applies: KISS1R-HEK293, calcium flux fluorescence, agonist; series mostly up to 76.8 µM. The procedure, abridged: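 Calcium flux read-out: kinetic fluorescence at Ex/Em=480/540, 1 s intervals over 3 min, after pin-tool compound addition to dye-loaded KISS1R-HEK293 cells. Fifteen concentrations, triplicates.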

The nature of assay [4]: G protein-coupled receptor (GPCR) small molecule agonists, calcium flux assay: HEK293 wild type cell line counter screen (AID 1920065). The note with it: HEK293 WT calcium flux, fluorescence, agonist mode; series mostly up to 57.6 µM. An outline of the steps: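 Agonist mode; 18 h seeding at 37 C, 1 h dye load at 37 C; compounds pinned from DMSO, ATP as positive control; kinetic fluorescence 480/540 nm, 3 min, 1 s reads; 15 concentrations, triplicate.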

The nature of assay [5]: p53 small molecule agonists, cell-based qHTS assay with human liver microsomes (AID 1963577). The note with it: HCT-116 p53RE-bla with human liver microsomes, ratio, 16 h; series mostly up to 66 µM. An outline of the steps: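 In this qHTS, p53 response-element beta-lactamase cells receive test compound together with a microsome/NADPH activating system (0.5 mg/mL final each) and are incubated 16 h at 37 C before LiveBLAzer fluorescence detection.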
Background: qHTS replaces the single test concentration by a dilution series.

The nature of assay [6]: p53 small molecule agonists, cell-based qHTS assay with human liver microsomes: qHTS cell viability counter screen (AID 1963579). Also: nearly all actives have a fitted effect of over 45% in size. The following applies: p53RE-bla HCT-116 viability, ATP luminescence, 16 h, HLM; series mostly up to 66 µM. An outline of the steps: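 Metabolically activated exposure: compounds, human liver microsomes and NADPH (0.5 mg/mL final apiece) were added to p53RE-bla cells seeded 5 h earlier, left 16 h at 37 C, and then assessed for viability by CellTiter-Glo luminescence.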

A short description of assay [7]: p53 small molecule agonists, cell-based qHTS assay with rat liver microsomes: qHTS cell viability counter screen (AID 1963580). Also: nearly all actives have a fitted effect of over 45% in size. The note with it: p53RE-bla HCT-116 + rat microsomes, ATP viability, 16 h; series mostly up to 66 µM. The procedure, abridged: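 After the beta-lactamase ratio was read, CellTiter-Glo was added to the same wells and luminescence measured at 30 min; cells had been treated 16 h at 37 C with compounds, rat liver microsomes and NADPH (0.5 mg/mL final each).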

Assay [8] in a line: p53 small molecule agonists, cell-based qHTS assay (AID 1963582; active = well fitted activation curve with a large enough effect in the signal ratio in the repeat runs, not every such curve was filed as active; the % refers to the signal ratio; also: potency is read from the fitted curve at half-maximal effect). The following applies: HCT-116 p53RE-bla reporter, beta-lactamase FRET ratio, 16 h; series mostly up to 66 µM. The procedure, abridged: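 Fluorescence intensity read-out of a beta-lactamase reporter under a p53 response element. Cells were exposed to DMSO-dissolved compounds for 16 h at 37 C, then developed with FRET substrate for 2 h at RT.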

Assay [9] has as its target 5-hydroxytryptamine receptor 2A (Homo sapiens) (UniProt P28223). Description: 5-hydroxytryptamine receptor 2A (HTR2A) small molecule antagonists, cell-based qHTS assay (AID 1963586). Also: nearly all actives have a fitted effect of over 45% in size. Also: potency is read from the fitted curve at half-maximal effect. The following applies: HTR2A-CHO cells, DOI-induced calcium flux, fluorescence; series mostly up to 61.5 µM. The procedure, abridged: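 CHO cells stably expressing human HTR2A were plated for 18 h at 37 C, then loaded with calcium dye for 1 h. Compounds were preincubated 5 min at room temperature before DOI (4 nM solution) was added. Kinetic fluorescence was read for 3 min.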

Assay [10] has the same target. Description: 5-hydroxytryptamine receptor 2A (HTR2A) small molecule agonists, cell-based qHTS assay (AID 1963587). Also: nearly all actives have a fitted effect of over 30% in size. Also: potency is read from the fitted curve at half-maximal effect. The note with it: HTR2A-CHO cells, calcium flux fluorescence, agonist mode; series mostly up to 76.8 µM. The procedure, abridged: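 CHO cells stably expressing human HTR2A, plated 18 h, loaded with calcium dye 1 h at 37 C. Agonist mode: compounds added and intracellular calcium fluorescence recorded kinetically for 2 min at 1 sec intervals.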

Assay [11] addresses Muscarinic acetylcholine receptor M1 (Homo sapiens) (UniProt P11229). As to the kind of experiment: Cholinergic receptor muscarinic 1 (CHRM1) small molecule antagonists, cell-based qHTS assay (AID 1963588). Also: nearly all actives have a fitted effect of over 40% in size. Also: potency is read from the fitted curve at half-maximal effect. The following applies: CHRM1-CHO antagonist mode, calcium flux fluorescence; series mostly up to 61.5 µM. An outline of the steps: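 Compounds were tested at 15 concentrations in three independent runs. Dye-loaded CHRM1-CHO cells were exposed 5 min at room temperature before stimulation by acetylcholine added at 50nM. Intracellular calcium was read kinetically on FDSS for 3 min.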

Assay [12] has the same target. Description: Cholinergic receptor muscarinic 1 (CHRM1) small molecule agonists, cell-based qHTS assay (AID 1963589). Also: nearly all actives have a fitted effect of over 35% in size. The note with it: CHRM1-CHO cells, agonist mode, calcium flux fluorescence; series mostly up to 76.8 µM. The procedure, abridged:
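Calcium flux read-out: kinetic fluorescence at 1 sec intervals after pin-tool compound addition to dye-loaded CHRM1-CHO cells (human M1). Agonist mode; 15 concentrations tested in triplicate independent runs.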

Assay [13] in a line: cAMP Responsive Elements (CRE) small molecule agonists, cell-based qHTS assay (AID 1963590). The following applies: CRE-bla HEK293T, beta-lactamase FRET ratio, 3 h; series mostly up to 92.4 µM. An outline of the steps: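 Beta-lactamase reporter readout: LiveBLAzer B/G FRET substrate, 2 h at room temperature, added after 3 h compound treatment of CRE-bla HEK 293T cells at 37 C/5% CO2.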

Assay [14] in a line: cAMP Responsive Elements (CRE) small molecule antagonists, cell-based qHTS assay (AID 1963591; active = well fitted inhibition curve with a large enough effect in the signal ratio in the repeat runs, not every such curve was filed as active; the % refers to the signal ratio). The following applies: CRE-bla HEK293T, beta-lactamase FRET ratio; series mostly up to 92.4 µM. The procedure, abridged:
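HEK293T CRE-bla; 18 h preincubation; compound pin-transfer; NKH477 0.25 uM final, 3 h, 37 C; LiveBLAzer FRET substrate 2 h RT.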

Assay [15] concerns the target Beta-2 adrenergic receptor (Homo sapiens) (UniProt P07550). As to the kind of experiment: Adrenergic beta2 receptor (ADRB2) small molecule antagonists, cell-based qHTS assay (AID 1963592). Also: nearly all actives have a fitted effect of over 50% in size. The note with it: CHO-ADRB2 cells, isoproterenol-stimulated cAMP HTRF ratio, 0.5 h; series mostly up to 92.4 µM. An outline of the steps:
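Assay format: CHO-ADRB2 cells, 18-20hr seeding at 37C/5% CO2, then compound plus 1nM isoproterenol agonist mix for 0.5hr RT. Homogeneous time-resolved fluorescence cAMP detection after 1hr, expressed as 665/615 nm ratio.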

Assay [16] addresses D(2) dopamine receptor (Homo sapiens) (UniProt P14416). Description: Dopamine D2 receptor (DRD2) small molecule agonists, cell-based qHTS assay (AID 1963594). Also: nearly all actives have a fitted effect of over 35% in size. The note with it: HEK293-DRD2 cAMP HTRF, agonist mode, 30 min; series mostly up to 92.4 µM. The procedure, abridged:
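HEK293 cells stably expressing human DRD2, pre-treated with PDE inhibitor Ro20-1724 (0.1 mM final) and compound 10 min at room temperature, then stimulated with NKH477 (200nM […]) for 30 min. cAMP read by HTRF (665/620 nm).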

Assay [17] has the same target. Description: Dopamine D2 receptor (DRD2) small molecule antagonists, cell-based qHTS assay (AID 1963595; active = well fitted inhibition curve with a large enough effect in the signal ratio in the repeat runs, with a control signal flat; the % refers to the signal ratio). The following applies: HEK293-DRD2 cAMP HTRF antagonist mode; series mostly up to 92.4 µM. The procedure, abridged: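 HTRF cAMP read-out at 665 and 620 nm emission (340 nm excitation). Antagonist mode: compounds were tested against 12 nM quinpirole in DRD2-HEK293 cells, with 200 nM NKH477 raising cAMP and 0.1 mM Ro20-1724 blocking its breakdown.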

Assay [18] can be described thus: p53 small molecule agonists, cell-based qHTS assay with rat liver microsomes (AID 1963578). The note with it: HCT-116 p53RE-bla, beta-lactamase ratio, 16 h; series mostly up to 66 µM. An outline of the steps:
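Agonist mode in p53RE-bla reporter cells, with compounds co-incubated 16 h at 37 C alongside 0.5 mg/mL rat liver microsomes and 0.5 mg/mL NADPH (final), followed by a 2 h LiveBLAzer detection step.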

Assay [19] in a line: p53 small molecule agonists, cell-based qHTS assay: qHTS cell viability counter screen (AID 1963581). Also: nearly all actives have a fitted effect of over 45% in size. The note with it: p53RE-bla HCT-116 viability, ATP luminescence, 16 h; series mostly up to 66 µM. An outline of the steps:
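Cytotoxicity read-out: ATP-based luminescence (CellTiter-Glo, 30 min RT) measured in the same wells as the p53 reporter assay, HCT-116 p53RE-bla cells, 16 h compound exposure at 37 C.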

For assay [20], the target named is Beta-2 adrenergic receptor (Homo sapiens) (UniProt P07550). As to the kind of experiment: Adrenergic beta2 receptor (ADRB2) small molecule agonists, cell-based qHTS assay (AID 1963593).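 Also: CHO cells stably overexpressing human ADRB2.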 The following applies: CHO-ADRB2 cells, cAMP HTRF, 30 min; series mostly up to 92.4 µM. An outline of the steps: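 CHO cells stably over-expressing ADRB2 were plated overnight at 37C, then dosed with compounds plus a stimulation mix containing 100uM IBMX and 25uM Ro-20-1724 for 0.5hr at room temperature. cAMP was measured by HTRF competition, 1hr.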
Beta-2 adrenergic receptor (Homo sapiens), sequence (P07550 whole entry, looked up): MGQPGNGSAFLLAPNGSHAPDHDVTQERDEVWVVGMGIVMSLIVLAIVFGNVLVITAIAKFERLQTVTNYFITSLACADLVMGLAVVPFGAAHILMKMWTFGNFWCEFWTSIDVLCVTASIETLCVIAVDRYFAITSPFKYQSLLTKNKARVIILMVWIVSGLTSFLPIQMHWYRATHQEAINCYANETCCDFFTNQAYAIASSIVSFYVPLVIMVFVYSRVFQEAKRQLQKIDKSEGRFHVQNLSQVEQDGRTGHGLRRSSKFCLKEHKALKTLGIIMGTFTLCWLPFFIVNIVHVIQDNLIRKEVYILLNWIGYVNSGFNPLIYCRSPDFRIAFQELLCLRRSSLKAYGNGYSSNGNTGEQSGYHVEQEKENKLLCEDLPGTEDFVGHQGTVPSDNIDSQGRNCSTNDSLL

Gonadotropin-releasing hormone receptor (Homo sapiens), sequence (P30968 whole entry, looked up): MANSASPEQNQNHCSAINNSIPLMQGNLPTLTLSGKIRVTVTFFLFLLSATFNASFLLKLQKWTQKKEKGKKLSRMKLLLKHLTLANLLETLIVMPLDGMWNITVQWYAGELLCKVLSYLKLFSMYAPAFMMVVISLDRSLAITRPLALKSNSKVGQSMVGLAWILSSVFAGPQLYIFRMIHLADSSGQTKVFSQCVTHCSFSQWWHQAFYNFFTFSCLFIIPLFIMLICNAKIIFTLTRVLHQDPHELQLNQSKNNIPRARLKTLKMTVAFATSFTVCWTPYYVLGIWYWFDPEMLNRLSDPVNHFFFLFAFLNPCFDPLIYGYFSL
5-hydroxytryptamine receptor 2A (Homo sapiens), sequence (P28223 whole entry, looked up): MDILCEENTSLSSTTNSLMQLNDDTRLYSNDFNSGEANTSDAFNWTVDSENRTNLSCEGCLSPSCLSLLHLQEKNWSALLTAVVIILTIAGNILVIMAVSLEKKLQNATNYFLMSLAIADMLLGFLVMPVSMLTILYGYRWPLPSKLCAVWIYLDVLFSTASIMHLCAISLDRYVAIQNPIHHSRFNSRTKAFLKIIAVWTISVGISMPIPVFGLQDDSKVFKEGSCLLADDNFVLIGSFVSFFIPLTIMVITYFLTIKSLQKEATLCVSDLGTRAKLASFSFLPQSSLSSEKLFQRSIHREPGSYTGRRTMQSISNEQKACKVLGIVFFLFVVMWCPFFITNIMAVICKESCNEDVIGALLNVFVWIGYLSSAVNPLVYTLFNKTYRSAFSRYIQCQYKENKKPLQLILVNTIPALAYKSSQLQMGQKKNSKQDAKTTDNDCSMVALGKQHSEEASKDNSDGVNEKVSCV
Muscarinic acetylcholine receptor M1 (Homo sapiens), sequence (P11229 whole entry, looked up): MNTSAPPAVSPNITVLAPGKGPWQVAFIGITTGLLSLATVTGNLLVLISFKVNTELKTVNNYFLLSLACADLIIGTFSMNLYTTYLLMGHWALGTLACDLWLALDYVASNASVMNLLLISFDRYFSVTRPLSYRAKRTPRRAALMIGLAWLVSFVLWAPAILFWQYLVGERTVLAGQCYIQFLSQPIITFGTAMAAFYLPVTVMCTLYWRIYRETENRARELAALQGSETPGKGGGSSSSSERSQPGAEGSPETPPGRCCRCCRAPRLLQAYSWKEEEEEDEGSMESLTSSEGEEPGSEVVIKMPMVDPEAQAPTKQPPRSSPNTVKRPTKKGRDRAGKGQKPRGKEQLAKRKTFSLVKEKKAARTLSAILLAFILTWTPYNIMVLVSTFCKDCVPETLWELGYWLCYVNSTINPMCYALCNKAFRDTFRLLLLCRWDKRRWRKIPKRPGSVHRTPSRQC
KiSS-1 receptor (Homo sapiens), sequence (Q969F8 whole entry, looked up): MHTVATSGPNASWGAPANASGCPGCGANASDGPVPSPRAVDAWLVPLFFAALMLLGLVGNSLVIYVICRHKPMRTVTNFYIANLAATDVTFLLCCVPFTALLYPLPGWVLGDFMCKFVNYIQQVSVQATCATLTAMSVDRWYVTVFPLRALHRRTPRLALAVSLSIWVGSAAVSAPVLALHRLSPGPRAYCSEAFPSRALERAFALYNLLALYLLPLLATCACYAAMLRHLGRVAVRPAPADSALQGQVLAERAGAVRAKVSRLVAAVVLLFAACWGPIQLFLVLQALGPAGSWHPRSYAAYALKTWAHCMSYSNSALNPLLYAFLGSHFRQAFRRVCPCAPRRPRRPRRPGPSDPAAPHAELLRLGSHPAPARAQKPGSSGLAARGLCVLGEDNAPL
D(2) dopamine receptor (Homo sapiens), sequence (P14416 whole entry, looked up): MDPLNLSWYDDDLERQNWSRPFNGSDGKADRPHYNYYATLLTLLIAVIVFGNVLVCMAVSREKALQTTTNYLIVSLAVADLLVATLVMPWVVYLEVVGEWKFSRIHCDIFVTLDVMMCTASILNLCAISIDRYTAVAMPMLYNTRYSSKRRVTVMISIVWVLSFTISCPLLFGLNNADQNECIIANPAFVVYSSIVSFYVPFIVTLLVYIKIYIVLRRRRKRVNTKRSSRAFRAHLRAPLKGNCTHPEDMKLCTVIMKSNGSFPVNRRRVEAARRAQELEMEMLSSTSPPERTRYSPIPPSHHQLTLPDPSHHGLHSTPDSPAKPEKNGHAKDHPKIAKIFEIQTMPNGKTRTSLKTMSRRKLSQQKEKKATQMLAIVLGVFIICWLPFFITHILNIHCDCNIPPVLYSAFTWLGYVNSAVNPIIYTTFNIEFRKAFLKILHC

Take `CC1=C(C(=O)Nc2ccccc2)S(=O)(=O)CCO1`: the Potency was 10.9 µM (active) in assay [1] and 28.9 µM (active) in assay [8]. Besides, the Potency result in assay [2], in assay [3], in [4], in assay [5], in assay [6] and in assay [7] was “inactive” in each case. Further, the Potency result in assay [9], in assay [10], in assay [11], in assay [12], in assay [13] and in assay [14] was “inactive” in each case. Besides, the Potency result in assay [15], in [16] and in assay [17] was “inactive” each time.

`Cc1cc(C)c(C(=O)P(=O)(c2ccccc2)c2ccccc2)c(C)c1`: the Potency entry in assay [1], in [2], in [3], in assay [4], in [5] and in assay [18] was “inactive” throughout. The Potency entry in assay [7], in assay [11], in assay [12], in assay [15], in [16] and in assay [17] was “inactive” throughout. In addition, the Potency in [9] was 10.6 µM (active); in assay [10], 24.5 µM (active).

Regarding `CC(Cl)C(C)Cl` (stereo not given), the Potency entry in [1], in assay [2], in assay [3], in assay [4], in assay [5] and in assay [18] was “inactive” each time. Further, the Potency entry in [7], in [19], in assay [9], in [10], in [11] and in [13] was “inactive” each time. The Potency entry in assay [15], in [16] and in assay [17] was “inactive” throughout.

With `CCOC(C(=O)OCCN(C)C)(c1ccccc1)c1ccccc1`, the Potency result in [1], in assay [2], in assay [3], in assay [4], in assay [18] and in assay [6] was “inactive” in each case. For the same compound, the Potency entry in assay [7], in assay [19], in assay [8], in [9], in [10] and in [12] was “inactive” each time. For the same compound, the Potency result in assay [13], in [14], in assay [15] and in assay [17] was “inactive” in each case. Besides, the Potency in assay [11] was 2.31 µM (active).

On to `C[C@H](CN1CCOCC1)C(C(=O)N1CCCC1)(c1ccccc1)c1ccccc1`, for which the Potency result in [1], in assay [2], in assay [3], in assay [4], in assay [18] and in assay [6] was “inactive” throughout. In addition, the Potency result in assay [7], in assay [19], in assay [8], in assay [9], in assay [12] and in assay [14] was “inactive” in each case. In addition, the Potency result in [15], in [20], in assay [16] and in assay [17] was “inactive” throughout.

As for `Cc1cc(C(C)(C)c2cc(C)c(O)c(C)c2)cc(C)c1O`, the Potency result in [1], in [3], in assay [4], in assay [5], in [18] and in [11] was “inactive” throughout. Also, the Potency entry in assay [20] and in assay [16] was “inactive” throughout. The Potency in assay [2] was 33.5 µM (active).

Take `CC(=O)c1ccc(-c2ccccc2)cc1`: the Potency result in assay [1], in [2], in [3], in assay [4], in assay [5] and in assay [6] was “inactive” in each case. In addition, the Potency entry in [7], in [19], in [8], in assay [10], in [11] and in assay [12] was “inactive” each time. The Potency entry in assay [13], in [15], in assay [16] and in [17] was “inactive” each time.

In the case of `Nc1ccc(N=Nc2ccccc2)cc1`, the Potency in assay [1] is 10.9 µM (active). In addition, the Potency entry in assay [2], in assay [3], in [4], in assay [5], in assay [18] and in [7] was “inactive” in each case. Moreover, the Potency entry in assay [8], in assay [10], in [11] and in assay [12] was “inactive” throughout.

Source of the values: PubChem BioAssay (Tox21).
